Source: PubChem
Pf apPOL inh = Pf-apPOL DNA polymerase inhibition | Recombinant Pf-apPOL, molecular beacon fluorescence, 1.5 h | inhibition, % at 10 µM | actives 0.25% (n = 210,000)
mHTT-CaM PPI inh = inhibitors of human mutant huntingtin-calmodulin interaction; actives 3.6% (n = 190,000); P42858; inhibition, % at 15 µM; AlphaScreen His-mHTT/GST-CaM binding, luminescence;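 further: 0% = both proteins with DMSO and 100% = one protein alone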
The depositor's hits bear a star. Shown is part of a subset that was picked to be rich in hits. No stated cut-off is given here; in the data, active means inhibition above about 50%; inactive means the rest.

What do the screens show for `O=C(Nc1nc2ccccc2n1CCN1CCCCC1)c1ccccc1`?
Pf apPOL inh: -3; mHTT-CaM PPI inh: 34

Results for COc1cccc(OCCCCN2CCOCC2)c1 ?
Pf apPOL inh: -7; mHTT-CaM PPI inh: -4

Results for COc1cccc2c1NC(c1cccc(Br)c1)C1CC=CC21 (centres undefined) ?
Pf apPOL inh: -11; mHTT-CaM PPI inh: 53*

How did O=C1C(=Cc2cccs2)CSC1=Cc1cccs1 do in these assays?
Pf apPOL inh: -10

Results for CC(C)(C)C1=CC(=Cc2cc(C(C)(C)C)c(O)c(C(C)(C)C)c2)C=C(C(C)(C)C)C1=O ?
mHTT-CaM PPI inh: 18

What do the screens show for `O=C(O)c1cc(Cl)ccc1-c1ccc(/C=C/c2cc(C(F)(F)F)[nH]c(=O)n2)o1`?
Pf apPOL inh: -1; mHTT-CaM PPI inh: 13

Results for O=C(NC1CC1)c1ccccc1OCC1CCN(C(=O)c2ccc(C(F)(F)F)cc2)CC1 ?
Pf apPOL inh: 8; mHTT-CaM PPI inh: 8

Results for CC1Cc2nc(SCC(=O)Nc3ccccc3)n(Cc3ccccc3)c(=O)c2S1 (centres undefined) ?
Pf apPOL inh: -2; mHTT-CaM PPI inh: 11

How did COCCn1c(C2CCN(C(=O)CCC3CCCC3)C2)nc2cccnc21 (centres undefined) do in these assays?
Pf apPOL inh: -6; mHTT-CaM PPI inh: 5

What do the screens show for `O=S(=O)(c1ccc(F)cc1)N1CCN(C2CCCCC2)CC1`?
Pf apPOL inh: -11; mHTT-CaM PPI inh: -1

Results for CN(C)c1ccc(C(CNC(=O)c2cccc([N+](=O)[O-])c2)N2CCOCC2)cc1 (centres undefined) ?
Pf apPOL inh: -5; mHTT-CaM PPI inh: -7

What do the screens show for `CC(C)CC(NC(=O)C(C)Nc1c2ccccc2nc2ccccc12)C(=O)O` (centres undefined)?
Pf apPOL inh: -2; mHTT-CaM PPI inh: 65*

How did CN1CCCc2cc(CCNC(=O)C34CC5CC(CC(C5)C3)C4)ccc21 do in these assays?
Pf apPOL inh: 1; mHTT-CaM PPI inh: 53*

What do the screens show for `O=C(NCc1cccs1)c1cnn2c(C(F)(F)F)cc(-c3cccs3)nc12`?
Pf apPOL inh: -6; mHTT-CaM PPI inh: -9

Results for O=C(c1cnccn1)N1CCN(Cc2nc3ccccc3n2Cc2ccccc2)CC1 ?
Pf apPOL inh: -1; mHTT-CaM PPI inh: -8

How did CC1=C(C(=O)N2CCN(c3ccc(Cl)cc3)CC2)C2(CCCCC2)OC1=O do in these assays?
Pf apPOL inh: -1; mHTT-CaM PPI inh: -6

How did COc1ccc(CN2CCCC2c2cc(C(C)C)no2)cc1OC (centres undefined) do in these assays?
Pf apPOL inh: -1; mHTT-CaM PPI inh: 0

How did Cc1cc(C)c(O)c(N=Cc2cc(Cl)cc([N+](=O)[O-])c2O)c1 do in these assays?
Pf apPOL inh: 0; mHTT-CaM PPI inh: 32

What do the screens show for `Cc1ccc(C(=O)Nc2nnc3ccccn23)cc1`?
Pf apPOL inh: -8; mHTT-CaM PPI inh: 24

What do the screens show for `COc1ccc(NC(=O)C2CCc3nc(N4CCN(C(C)=O)CC4)sc3C2)cc1` (centres undefined)?
Pf apPOL inh: 4; mHTT-CaM PPI inh: 8

What do the screens show for `CCc1ccc(-n2c(CN3CCN(C(=O)NCC(C)C)CC3)nc3cccnc32)cc1`?
Pf apPOL inh: 2; mHTT-CaM PPI inh: 8

How did NC(=O)c1c(NC(=O)c2ccco2)sc2c1CCC2 do in these assays?
Pf apPOL inh: 0; mHTT-CaM PPI inh: 2

How did O=C(NCc1ccc(F)cc1)N1CC2CCCN2c2ccccc21 (centres undefined) do in these assays?
Pf apPOL inh: -4; mHTT-CaM PPI inh: 77*

Results for CC1=NN(c2ccccc2)C(=O)/C1=C/c1ccc(Br)s1 ?
Pf apPOL inh: 2; mHTT-CaM PPI inh: 46

Results for COc1ccc(Br)c(C(=O)NC2CNC(=O)C2)c1 (centres undefined) ?
Pf apPOL inh: -5; mHTT-CaM PPI inh: -5

Results for Cc1cccc2c(C(=O)N(C)C)cc(=O)[nH]c12 ?
Pf apPOL inh: -3; mHTT-CaM PPI inh: 0

How did Cc1cccc(-c2nnc(-c3ccco3)o2)c1 do in these assays?
Pf apPOL inh: -2; mHTT-CaM PPI inh: -4

Results for N#CC1=C(N)C(C#N)(C#N)C(c2ccc(Cl)c(Cl)c2)C2CCCC=C12 (centres undefined) ?
Pf apPOL inh: 6; mHTT-CaM PPI inh: 100*

What do the screens show for `Cn1ncc(N2CCCC(C(=O)Nc3ccc4c(c3)OCCO4)C2)cc1=O` (centres undefined)?
Pf apPOL inh: -5; mHTT-CaM PPI inh: 15

What do the screens show for `CCN(C)c1ccc(/C=C2/C(=O)N(c3ccc(Cl)cc3)N=C2C)cc1`?
Pf apPOL inh: 0; mHTT-CaM PPI inh: 70*

Results for COc1ccc(C(=O)NCC2Cc3cc(F)ccc3O2)cc1 (centres undefined) ?
Pf apPOL inh: -4; mHTT-CaM PPI inh: -3

How did Cc1ccc(Cc2nc(CSc3ccccc3)cs2)cc1 do in these assays?
Pf apPOL inh: -4; mHTT-CaM PPI inh: -110

Results for O=C(c1ccccc1)c1cc(Cl)cc2c1NC(C(=O)O)C1CC=CC21 (centres undefined) ?
Pf apPOL inh: -1; mHTT-CaM PPI inh: 6

What do the screens show for `O=C1OCCN1C(=O)[C@H]1[C@H](c2ccc(F)cc2)C(c2ccccc2)=NN1c1ccccc1`?
Pf apPOL inh: 1; mHTT-CaM PPI inh: -33

What do the screens show for `COc1ccc(NC(=O)CN2CCN(C3c4ccccc4-c4ccccc43)CC2)cc1`?
Pf apPOL inh: 2; mHTT-CaM PPI inh: 55*

What do the screens show for `CCOc1cccc2cc(-c3cn4c(n3)sc3cc(OC)ccc34)c(=O)oc12`?
Pf apPOL inh: -6; mHTT-CaM PPI inh: -4

How did C=CCSc1nc2[nH]ncc2c(=O)n1-c1cccc(C(F)(F)F)c1 do in these assays?
Pf apPOL inh: -2; mHTT-CaM PPI inh: 13

How did Cn1nc([N+](=O)[O-])nc1Sc1nc2ccccc2n1C do in these assays?
Pf apPOL inh: -5; mHTT-CaM PPI inh: -3

What do the screens show for `CC1=NN(c2ccccc2)C(=O)/C1=C/c1ccc(N2CCOCC2)cc1`?
Pf apPOL inh: 7; mHTT-CaM PPI inh: 78*

How did CCc1ccc(C(=O)N2CCC(c3nc4ccncc4n3C(C)C)C2)cc1 (centres undefined) do in these assays?
Pf apPOL inh: -7; mHTT-CaM PPI inh: 4

What do the screens show for `O=C(Cc1csc(NC(=O)c2cnccn2)n1)Nc1nc(-c2cccnc2)cs1`?
Pf apPOL inh: 55*; mHTT-CaM PPI inh: 100*

How did COCC(=O)Nc1ccc(Nc2ccc(-n3cccn3)nn2)cc1 do in these assays?
Pf apPOL inh: -2; mHTT-CaM PPI inh: 99*

How did Cc1ccc(CS(=O)(=O)CCC(=O)N(C)Cc2ccccc2)cc1 do in these assays?
Pf apPOL inh: 0; mHTT-CaM PPI inh: 10

Results for Cn1c2c(c(=O)[nH]c1=O)C(c1ccc(O)cc1)C1=C(N2)c2ccccc2C1=O (centres undefined) ?
Pf apPOL inh: 9; mHTT-CaM PPI inh: 19

Results for CCCc1sc(NC(=O)c2cc(OC)c(OC)c(OC)c2)nc1-c1ccc(OC)c(OC)c1 ?
Pf apPOL inh: -1; mHTT-CaM PPI inh: 55*

Results for COCCN1C(=O)C2(SCCN2C(=O)c2ccc(OC)cc2)c2ccccc21 (centres undefined) ?
Pf apPOL inh: -2; mHTT-CaM PPI inh: 22

What do the screens show for `COc1ccc(C2c3c(-c4ccccc4)n[nH]c3C(=O)N2c2ccccc2)cc1` (centres undefined)?
Pf apPOL inh: 6; mHTT-CaM PPI inh: 59*

How did O=C(NN1CCOCC1)c1cccc(Br)c1 do in these assays?
Pf apPOL inh: -8; mHTT-CaM PPI inh: 3

Results for c1cc2c(cc1CNc1ccc3c(c1)CCC3)OCO2 ?
Pf apPOL inh: -3; mHTT-CaM PPI inh: 72*
